For ten compounds, outcome results are on record in PubChem BioAssay AID488864 (Broad Institute, 2010).

Results with a measured potency or affinity are listed apart. The source made the active and inactive calls.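 How the source made its calls: active means ATP signal reduced by compound, with fitted active dose under ten times the top valid tested dose; inactive means the rest, compounds that increase ATP levels included.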

The assay in a line: INS-1E beta-cell viability without cytokines, dose response, cytotoxicity control for beta-cell cytokine protection project, CellTiter-Glo luminescence, dry powder (AID 488864).

Turning to `C[C@H]1CN([C@@H](C)CO)C(=O)c2cccc(NC(=O)NC3CCCCC3)c2O[C@@H]1CN(C)S(C)(=O)=O`, the outcome was inactive.
In the case of `C[C@@H]1CN([C@@H](C)CO)C(=O)c2cccc(NC(=O)Nc3cccc4ccccc34)c2O[C@H]1CN(C)S(=O)(=O)c1cccs1`, the outcome was inactive.
`COc1ccc(NC(=O)N(C)C[C@@H]2Oc3c(NC(=O)Nc4cccc5ccccc45)cccc3C(=O)N([C@@H](C)CO)C[C@H]2C)cc1`: the outcome was inactive.
The entry for `C[C@@H]1CN([C@@H](C)CO)C(=O)c2cccc(NC(=O)Nc3cccc4ccccc34)c2O[C@H]1CN(C)CC1CC1` is “inactive”; for `C[C@@H]1CN([C@H](C)CO)C(=O)c2cccc(NC(=O)Nc3ccccc3)c2O[C@H]1CN(C)S(=O)(=O)c1ccc(Cl)cc1` it is “inactive”; for `C[C@@H]1CN([C@@H](C)CO)C(=O)c2cccc(NC(=O)Nc3cccc4ccccc34)c2O[C@H]1CN(C)S(=O)(=O)c1ccc2c(c1)OCO2` it is “inactive”.
For the compound `C[C@@H]1CN([C@@H](C)CO)C(=O)c2cccc(NC(=O)Nc3cccc4ccccc34)c2O[C@H]1CN(C)S(=O)(=O)c1ccc2c(n1)N(C)CCO2`, the outcome was inactive.
Consider `COc1ccc(S(=O)(=O)N(C)C[C@@H]2Oc3c(NC(=O)Nc4ccc(F)cc4)cccc3C(=O)N([C@@H](C)CO)C[C@H]2C)cc1`, for which the compound was classed as inactive.
On to `COc1ccc(S(=O)(=O)N(C)C[C@@H]2Oc3c(NC(=O)Nc4cccc5ccccc45)cccc3C(=O)N([C@@H](C)CO)C[C@H]2C)cc1Cl`, for which the result was inactive.
To `COc1ccc(S(=O)(=O)N(C)C[C@@H]2Oc3c(NC(=O)Nc4cccc5ccccc45)cccc3C(=O)N([C@@H](C)CO)C[C@H]2C)cc1C` belongs “inactive”.
